Experimental data: PubChem BioAssay (NCI)
This is part of a sample that, as a whole, favours compounds with a hit. Of some 83,000 tested, about 20% had one in any assay.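 Negative percent growth values reflect cell death: -40 means 40% of the cells present at the start died, and -100 means all died.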 Unmarked numbers belong to inactive results. Calls of active or inactive are those of the source. How the source made its calls: active means growth percent below 10; inactive means the rest.

Test system: HL-60(TB) leukemia
Assay: NCI-60 one-dose screen, 48 h (100 = growth as untreated, 0 = no growth, -100 = all killed)
Conditions: 10 µM unless noted

SMILES	growth
COc1c2c(c(Br)c3c1C(CCc1ccccc1)N(C)CC3)OCO2 (centres undefined)	14.1%
COc1ccccc1NC(=O)c1ccc(NC(=O)CCl)s1	-53.8% (active)
C=CC(=O)Nc1ccc(C(=O)/C=C/c2ccc(N(C)C)cc2)c(O)c1	1.03% (active)
COc1ccc2[nH]c(O)c(N=Nc3nc(-c4ccc(Cl)cc4)cs3)c2c1	58%
CC(=O)OC[C@@]1(C)C2CC[C@]3(C)C(CC=C4C5CC(C)(C)CC[C@]5(C(=O)Nc5ccc(C)cc5)CC[C@]43C)[C@@]2(C)C[C@@H](OC(C)=O)[C@@H]1OC(C)=O (some centres undefined)	31.6%
COC(=O)CNC(=O)COc1c(OC)c(OC)cc2oc(-c3cccc(C(=O)Nc4ccc(Cl)cc4)c3)cc(=O)c12	101%
COc1ccc(-c2ccnc(SCc3cc4ccccc4[nH]c3=O)n2)cc1OC	87%
CN1C/C(=C\c2ccc(O)cc2O)c2[o+]c3cc(O)ccc3cc2C1	46.8%
CCCCC[C@@H]1C/C=C(\C)[C@@H](O)C(C)(C)C(=O)[C@@H](C)/C=C(\C)[C@@H]2C[C@H](O)C[C@](O)(CC(=O)O1)O2	11.8%
C=CC(=O)N1CCN(c2ccc3nc4c(nc3c2C(F)(F)F)C(=O)c2ncccc2C4=O)CC1	-24.7% (active)
CC(C)Sc1nc(NCCc2c[nH]c3ccccc23)c(C#N)c(-c2ccc(F)cc2)n1	27%
O=C(c1ccccc1)c1ccc2nc(-c3ccccc3Br)[nH]c2c1	-52.4% (active)
COc1ccc(OC)c(-c2cc(-c3c[nH]c4ccccc34)nc(N)c2C#N)c1	-32.2% (active)
COc1ccc(N=Nc2c(N)nn3c(N)c(C#N)c(-c4ccccc4)nc23)cc1	80.8%
N#Cc1cc(-c2ccnc(Nc3ccc(N4CCN(C5COC5)CC4)cc3)n2)ccc1N1CCCC1	48.1%
C=C1CC[C@@H]2[C@]3(C)COC(c4cn(-c5ccccc5)nc4-c4ccccc4)O[C@@H]3CC[C@@]2(C)[C@@H]1C/C=C1/C(=O)OC[C@H]1O (some centres undefined)	-33.7% (active)
COc1ccc2[nH]cc(-c3nnc(N)nc3-c3c[nH]c4ncc(Br)cc34)c2c1	103%

SMILES	growth
CN1CCN(C(=O)Oc2cc3c(c4ccccc24)[C@H](CCl)CN3C(=O)c2cc3cc(OCCCN4CCC4)ccc3[nH]2)[C@@H]2CSSC[C@H]21	-25.8% (active)
O=[N+]([O-])c1ccc(/C=C/c2nc3ccccc3n3c(=S)[nH]nc23)cc1	79.1%
CN1CCN(C(=O)CCN(C(=O)Oc2cc3c(c4ccccc24)[C@H](CCl)CN3C(=O)c2cc3cc(OCCCN4CCC4)ccc3[nH]2)[C@H]2CCSSC2)CC1	-56.7% (active)
CN(C)CCOc1ccc(C(=O)C2[C@H](c3ccc(Cl)cc3)[C@@H](c3ccccc3)NC23C(=O)Nc2ccccc23)cc1 (some centres undefined)	35.1%
COc1ccc(-c2nc3ccc(C(=O)NN4C(=O)c5ccc([N+](=O)[O-])cc5C4=O)cc3[nH]2)cc1	104%
C=C1CC[C@@H]2[C@]3(C)COC(c4cn[nH]c4-c4ccc(OC)cc4)O[C@@H]3CC[C@@]2(C)[C@@H]1C/C=C1/C(=O)OCC1O (some centres undefined)	1.59% (active)
O=C(Nc1ccc(Cl)c(C(F)(F)F)c1)c1cncc(C#Cc2cnc3ccc(N4CCOCC4)nn23)c1	-21.7% (active)
COc1ccc(-c2ccc(SCC(=O)Nc3ccc(S(N)(=O)=O)cc3Br)nn2)cc1	94.9%
O=C(CSc1nnc(-c2c[nH]c3ccccc23)n1-c1ccccc1)c1ccc(Cl)cc1	88.9%
CCCCNc1ccc2c3c(cccc13)C(=O)N(c1cccc(-c3nn(-c4ccccc4)cc3-c3nc4ccccc4s3)c1)C2=O	106%
CCCSc1nc(NCCc2c[nH]c3ccccc23)c(C#N)c(-c2ccc(F)cc2)n1	54.2%
NS(=O)(=O)c1ccc(NNC(=O)CCC(=O)c2ccccc2)cc1	75.3%
Cc1ccccc1[C@H]1C(C(=O)c2ccc(Cl)cc2)C2(N[C@@H]1c1ccccc1)C(=O)Nc1ccc(Br)cc12 (some centres undefined)	-1.57% (active)
C/C(=C\CSc1ccccc1C(=O)O)CCCC(C)CCCC(C)CCCC(C)C (centres undefined)	41.2%
O=C(COc1ccc(NC(=O)Nc2ccc(Cl)c(Cl)c2)cc1)N=Nc1c(O)[nH]c2ccc(Cl)cc12	-23% (active)
COc1ccccc1Nc1nnc(-c2c[nH]c3ccccc23)o1	2.38% (active)
CC1(c2ccccc2)NC(=O)N(CC(=O)Nc2ccc(C(=O)/C=C/c3ccc(Br)cc3)cc2)C1=O (centres undefined)	20.8%
